Results filed as inconclusive are left out. Entries that show only a call come without a potency. Calls of active or inactive are those of the source. The call rests on the fitted dose curve; in most records, active means well fitted cell-killing curve with a large enough effect; inconclusive means small, poorly fitted or top-dose-only effect, or effect the other way; inactive means flat fitted curve, though single readings scatter.
What follows are molecules tested on CAOV3 (assay: Primary qHTS to identify gynecologic anti-cancer compounds using libraries of approved drugs and bioactive compounds (AID 1345084; further: nearly all actives have a fitted effect of over 55% in size)). Settings: Gynecologic cancer cell panel viability, ATPlite luminescence, 48 h; series mostly up to 57.5 µM.
Excerpt: National Center for Advancing Translational Sciences [NCATS] Assay Overview: Chemotherapeutic drug responses vary from cancer to cancer and from patient to patient. These variations could be caused by a number of factors including patient genomic background, tumor mutations, tumor heterogeneity, and aspects of drug treatment. Chemotherapeutic drug resistance is also a common issue and can lead to ineffective treatment and patient death. Here we have profiled the cell killing effects of thousands of compounds to characterize the responses in three gynecological cancers, identify cancer-selective compounds, and understand the diversity of responses to these compounds from pan-cancer suppressors to single cell line selective compounds. In this assay, we screened a 7,914 compound drug library that included approved drug and bioactive compounds in six ovarian, three cervical, and […] placental cancer cell lines using the ATPlite assay for cell viability. […] The cervical cancer cell lines included HeLa, Ca Ski, and C-33 A. The placental cancer cell lines included JEG-3. HEK 293T cells were used as the control cell line to determine the selectivity index. ATPlite is a luminescence based assay reliant on the conversion of a luciferase substrate to light in the presence of ATP. As a cytotoxic compound will suppress growth and decrease the number of cells, the concentration of ATP will decrease, and less light signal will be detected in the well.
Assay Protocol Summary: 1,000 cells in 4 uL of media were dispensed into white, solid bottom 1536-well plates using a Multidrop Combi (Thermo Scientific). The Assay plates were incubated for 16 hours at 37 C with 5% CO2 in assay plates, followed by the addition of 23 nL of DMSO or drug dissolved in DMSO. Each compound was assayed in five concentrations (0.092, 0.46, 2.3, 11.5, and 57.5 uM), using the automated Wako 1536 Pin Tool workstation and incubated at 37 C with 5% CO2 48 hours. 4 uL of ATPlite, the ATP monitoring reagent, was then added to the each well of the assay plates using the Multidrop Combi reagent dispenser followed by incubation for 15 minutes at room temperature. The resulting luminescence was measured using the ViewLux plate reader.
Potency means the concentration at half of the fitted maximal effect.

| SMILES | Potency |
| --- | --- |
| C[N+]1(C)[C@@H]2CC[C@H]1CC(OC(=O)C(O)c1ccccc1)C2 (stereo not given in full) | inactive |
| CNC(=O)c1cccc2cc(Oc3ccnc4cc(OCC5(N)CC5)c(OC)cc34)ccc12 | inactive |
| C[C@@H](O[C@H]1OCCN(Cc2n[nH]nc2CN(C)C)[C@H]1c1ccc(F)cc1)c1cc(C(F)(F)F)cc(C(F)(F)F)c1 | inactive |
| C=C1C(=O)O[C@@H]2C[C@@]3(C)CCC[C@H](C)C3=C[C@H]12 | inactive |
| C=C1[C@@H](C)[C@H]2[C@H](Cc3c[nH]c4ccccc34)NC(=O)[C@]23C(=O)/C=C/C(=O)[C@H](O)/C(C)=C\[C@@H](C)C/C=C/[C@H]3[C@@H]1O | inactive |
| C[C@@H](c1nc(-c2ccc(C#N)cc2)cs1)[C@](O)(Cn1cncn1)c1cc(F)ccc1F | inactive |
| CC[C@H]1OC(=O)[C@H](C)[C@@H](O[C@H]2C[C@@](C)(OC)[C@@H](O)[C@H](C)O2)[C@H](C)[C@@H](O[C@@H]2O[C@H](C)C[C@H](N(C)C)[C@H]2O)[C@](C)(O)C[C@@H](C)/C(=N/OCOCCOC)[C@H](C)[C@@H](O)[C@]1(C)O | inactive |
| C=C(C(=O)O)C1CC2=C(C)C(=O)CC2C(C)CC1O (stereo not given) | inactive |
| CC1CCC(n2c3cnccc3c3cnc(Nc4ccc5c(n4)CCN(C(=O)CO)C5)nc32)CC1 (stereo not given) | inactive |
| COc1ccc(C(=O)N(CCC(C)C)Cc2nc(C)c(C)n2Cc2ccccc2C)c(OC)c1 | inactive |
| Nc1ccc(N)c([N+](=O)[O-])c1 | inactive |
| Cc1nnsc1C(=O)Nc1ccc(-n2nc(C(F)(F)F)cc2C(F)(F)F)cc1 | inactive |
| CC(C)[C@@H](C)/C=C/[C@@H](C)[C@H]1CC[C@H]2C3=CC=C4C[C@@H](O)CC[C@]4(C)C3=CC[C@]12C | inactive |
| CC1OC2O[C@H]3[C@@H](OCC(O)[C@H]3O)OC(=O)C34CCC(C)(C)CC3C3=CCC5C6(C)CC(O)C(OC7OC(CO)C(O)C(O)C7O[C@@H]7OC[C@H](OC(=O)CC(C)(O)CC(=O)OC1C(OC1OCC(O)C(O)C1O)C2O)[C@@H](O)[C@H]7O)C(C)(CO)C6CCC5(C)C3(C)CC4 (stereo not given in full) | inactive |
| CN(C)CC(=O)Nc1ccc2[nH]c(=O)c3ccccc3c2c1 | inactive |
| COc1ccc(Cl)cc1[C@@]1(F)C(=O)Nc2cc(C(F)(F)F)ccc21 | inactive |
| COc1ccccc1NC(=O)Nc1ccc2ccccc2c1 | inactive |
| Cc1ccccc1C(=O)Nc1ccc(C(=O)N2CCC[C@@H](O)c3cc(Cl)ccc32)c(C)c1 | inactive |
| CC1CCN(C(c2ccc(F)cc2)c2ccc(C(C)C(=O)O)cc2-c2ccc(C(F)(F)F)cc2)CC1 (stereo not given) | inactive |
| O=C(O)c1ccc(O)c2ncc(N3CCCN(CCc4cccc5ccccc45)CC3)cc12 | inactive |

| SMILES | Potency |
| --- | --- |
| CC1(C)CC23[C@@H]4CC(=O)[C@@H]2COC(=O)[C@@H]3CC[C@H]41 | inactive |
| CS(=O)(=O)c1ccc(-c2cn3ccccc3n2)cc1 | 10 µM (active) |
| Fc1ccccc1CNCc1ccc(-c2ccnc3[nH]ccc23)cc1 | inactive |
| Cc1cc(C)c(NC(=O)N(Cc2ccc3c(c2)Cc2ccccc2-3)C2CCCCCC2)c(C)c1 | inactive |
| Cc1ccn(-c2cc(Cl)ccc2[C@@H](Oc2cc(-c3ccc(C[C@H](N)C(=O)O)cc3)nc(N)n2)C(F)(F)F)n1 | inactive |
| CN(C)C(=O)c1cc2cnc(Nc3ccc(N4CCNCC4)cn3)nc2n1C1CCCC1 | inactive |
| N#CCC(C1CCCC1)n1cc(-c2ncnc3[nH]ccc23)cn1 (stereo not given) | inactive |
| N#Cc1ccc2c(c1)CCN(CCC1CCC(NC(=O)c3ccnc4ccccc34)CC1)C2 (stereo not given) | inactive |
| CN1CCN(C(=O)c2ccc(Nc3nccc(-c4cccs4)n3)cc2Cl)CC1 | inactive |
| Cc1cc(CN)cc(C)c1NC(=O)c1ccc(-c2cc(Cl)ccc2Cl)o1 | inactive |
| CN(CCCNC(=O)c1ccc2nc3c(c(Cl)c2c1)CCCC3)Cc1ccccc1 | inactive |
| OCC(CO)(CO)NCC(O)Cn1c2ccc(Cl)cc2c2cc(Cl)ccc21 (stereo not given) | inactive |
| COc1cc2ncnc(Nc3ccc(Oc4ccccc4)cc3)c2cc1OC | 31.6 µM (active) |
| COc1cccc(CNC(=O)Nc2nc(-c3ccncc3)cs2)c1 | inactive |
| CC(C)n1cnc2c(Nc3cccc(Cl)c3)nc(NCCO)nc21 | inactive |
| CNc1ccc([N+](=O)[O-])cc1-n1cnc(-c2ccc(C(F)(F)F)cc2)c1 | inactive |
| CCOc1cc(CNC2CCCC2)cc(Cl)c1OCc1ccc(Cl)cc1 | 22.4 µM (active) |
| C/C=C(/COC(=O)/C(C)=C/C)C(=O)OC/C=C/c1ccc(OC)cc1 | inactive |
| CC1CCCC(SCC(O)C(=O)O)CC(=O)c2c(O)cc(O)cc2CC(=O)O1 (stereo not given) | inactive |
| Cc1c(C(=O)NCCCO)cnn1-c1nc(-c2cccc(C(F)(F)F)c2)cs1 | inactive |

Reference: PubChem BioAssay (NCATS)
